ELG1 genotoxic: genotoxicity induction in ELG1-luciferase HEK293T cells. Potency, µM (titrated, usually from 46 µM), for the others: top-dose activity change, positive = activation, most hits filed as activators. HEK293T ELG1-luciferase reporter, luminescence, 16 h. AID 504466. actives 1.3% (n = 330,000); also: % of control where 0% means no effect; nearly all actives have a fitted effect of over 60% in size
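Cells (2,000/well) expressing the ELG1-luciferase fusion are dosed by pin tool and kept 16 hr at 37 °C, 5% CO2. Signal comes from ONE-Glo luciferase reagent after 30 min at room temperature.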
SMN2 splice enh: increases expression of the SMN2 splice variant; HEK293 SMN2-luciferase splicing reporter, luminescence, 30-36 h; Potency, µM (top dose mostly 46.1 µM), for the others: at the top dose activity change, positive = activation, usual class: activators; actives 2.8% (n = 210,000); AID 1458; also: % of control where 0% means no effect; nearly all actives have a fitted effect of over 55% in size
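HEK293 cells carry an SMN2 […]–luciferase reporter in which exon 7 inclusion puts luciferase in frame. Cells were plated 10-12 h before compound addition, then incubated 30-36 h at 37C. ONE-Glo luminescence was read; sodium butyrate at 4.5 mM final served as control.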
p53 reactivator: re-activators of mutant p53; Potency, µM (titrated, usually from 92.2 µM), for the others: at the top dose activity change, positive = activation, hits mostly activators; H1299 p53-A138V BP100-luciferase reporter, luminescence, 24 h; actives 0.063% (n = 320,000); also: % of control where 0% means no effect; nearly all actives have a fitted effect of over 45% in size
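H1299 (p53-null), stable ts p53-A138V + BP100-Luc; 1000 cells/well, Opti-MEM/10% FBS; cpd 4 pt, 1:5; 24 h, 37 deg C, 5% CO2; detection reagent 10 min RT; luminescence.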
FLuc modulator: counter-screen for miR-21 project: firefly luciferase inhibitors or activators. AID 588342. P08659. actives 6.9% (n = 360,000). purified FLuc, Km substrates, luminescence inhibition. Potency, µM (doses to about 57.5 µM), inactives show top-dose activity change, negative = inhibition, actives largely listed as inhibitors;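 also: plate controls were vehicle for no effect and reference inhibitor for full effect; nearly all actives have a fitted effect of over 55% in size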
Target sequence (P08659 whole entry, looked up): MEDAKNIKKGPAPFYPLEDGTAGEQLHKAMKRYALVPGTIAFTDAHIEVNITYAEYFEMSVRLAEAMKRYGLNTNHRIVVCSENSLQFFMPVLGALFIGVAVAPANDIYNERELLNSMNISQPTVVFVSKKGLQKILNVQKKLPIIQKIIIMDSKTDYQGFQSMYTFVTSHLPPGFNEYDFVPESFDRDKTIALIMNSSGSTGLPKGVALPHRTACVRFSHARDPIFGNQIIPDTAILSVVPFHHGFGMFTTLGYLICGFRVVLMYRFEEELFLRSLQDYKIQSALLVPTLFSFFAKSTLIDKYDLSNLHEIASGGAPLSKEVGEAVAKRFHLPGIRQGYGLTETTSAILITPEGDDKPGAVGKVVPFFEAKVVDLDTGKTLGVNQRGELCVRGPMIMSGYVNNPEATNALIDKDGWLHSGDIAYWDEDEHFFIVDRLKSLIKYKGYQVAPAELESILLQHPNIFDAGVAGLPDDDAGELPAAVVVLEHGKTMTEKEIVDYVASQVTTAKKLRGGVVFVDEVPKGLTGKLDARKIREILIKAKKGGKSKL
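Purified P. pyralis luciferase, 10 nM final, with Km-level 10 uM D-luciferin and 10 uM ATP in 50 mM Tris acetate pH 7.5, 10 mM Mg acetate, 0.01% Tween-20, 0.05% BSA; 6-point qHTS titration about 60 µM downward; luminescence read.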
Rab9 prom act: activators of Rab9 promoter. Huh7 Rab9 promoter-luciferase reporter, luminescence, 24 h. Potency, µM (series often up to 9.22 µM), for inactives: top-dose activation, negative = inhibition, actives largely listed as activators. actives 2.8% (n = 320,000); also: % of control where 0% means no effect; nearly all actives have a fitted effect of over 60% in size
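Luminescence from Amplite-detected luciferase (10 minutes, ambient) reports Rab9 promoter activation. Before that, stable Rab9-luciferase Huh7 cells (1500/well, reduced-serum OP-MEM I plus 10% FBS) were exposed to compound for 24 hours at 37C.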
NPC1 prom act: activates the NPC1 promoter | Huh7 NPC1 promoter luciferase reporter, 24 h | Potency, µM (top dose mostly 9.22 µM), for inactives: at the top dose activation, actives largely listed as activators | actives 2.4% (n = 320,000); also: % of control where 0% means no effect; nearly all actives have a fitted effect of over 60% in size
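Stably transfected Huh7 (NPC1 promoter→luciferase), 1500 cells/well in Opti-MEM + 10% FBS, 2 h settle, then compound 24 h at 37 °C. Luminescence after 10 min with Amplite reagent.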
* marks the source's active call; other numbers are inactive results; [ ] = remark or other dose. Rows were chosen to be rich in hits. Some 7.3% of all compounds tested hit in one or more screens of this group. Calls follow the shape of the dose curve; as a rule, active = well fitted curve in the direction sought with a large enough effect; inconclusive = small, poorly fitted or top-dose-only effect, or another doubt; inactive = no such curve, though single readings can be large; an effect the other way counts as inactive or inconclusive. Potency is read from the fitted curve at half-maximal effect.

For O=C(Cl)c1c(Cl)cccc1Cl the results were SMN2 splice enh 24.7%.
CC(C)CCOc1ccccc1Cn1c(=O)sc2ccccc21 was read as SMN2 splice enh -18.2% and FLuc modulator -4.0%.
Screening CCC(Sc1nc2ccncc2[nH]1)C(=O)Nc1ccc(F)cc1 (configuration not stated) returned SMN2 splice enh -11.3% and FLuc modulator -7.2%.
COc1ccc(-c2cc(C(=O)N3CCN(c4ccccc4)CC3)c3ccccc3n2)cc1 was read as ELG1 genotoxic 2.1%, SMN2 splice enh 13.4%, p53 reactivator -0.5%, FLuc modulator 2.69µM*, Rab9 prom act -8.5% and NPC1 prom act -21.6%.
Screening Cc1ccc2nc(-c3ccc(S(=O)(=O)N4CCOCC4)cc3)cn2c1 returned ELG1 genotoxic 23.1µM*, SMN2 splice enh 4.6%, p53 reactivator 26.2%, FLuc modulator -9.9%, Rab9 prom act 15.5% and NPC1 prom act 1.6%.
COc1ccc(C(=O)CC2(O)C(=O)N(CCc3ccccc3)c3ccc(Br)cc32)cc1OC (configuration not stated) was read as SMN2 splice enh -15.4% and FLuc modulator -17.0%.
For O=C(CSc1ccc2ccccc2c1)Nc1nc2ccccc2[nH]1 the results were ELG1 genotoxic 14.8%, p53 reactivator 13.6%, FLuc modulator 3.4%, Rab9 prom act -8.8% and NPC1 prom act -3.4%.
`CCc1cc2c(cc3c(=O)n(CC(=O)NC4CCC(C)CC4)nc(CC)n32)s1` (configuration not stated) gave SMN2 splice enh -19.5% and FLuc modulator -0.9%.
CCc1ccccc1NS(=O)(=O)c1ccc(NC(=O)N2CCCC2)cc1 was read as FLuc modulator 5.3%.
CCOC(=O)c1cn2nc(N3CCCCC3)ccc2n1 was read as ELG1 genotoxic 0.58µM*, p53 reactivator -5.7%, FLuc modulator 0.953µM*, Rab9 prom act 0.126µM* and NPC1 prom act 0.316µM*.
Screening COc1cc(C(=O)Nc2cccc(-c3nnc(-c4ccco4)o3)c2)ccc1OC(C)=O returned ELG1 genotoxic -6.2%, SMN2 splice enh -0.3%, p53 reactivator -4.8%, FLuc modulator 15.1µM*, Rab9 prom act -0.8% and NPC1 prom act 0.0%.
Screening c1ccc(-c2ccc(C3=Nn4c(Cn5nnc6ccccc65)nnc4SC3)cc2)cc1 returned ELG1 genotoxic -1.3%, SMN2 splice enh -21.3%, p53 reactivator -8.3%, FLuc modulator inconclusive, Rab9 prom act -8.7% and NPC1 prom act 0.0%.
For COc1ccc(C(=O)O)cc1NC(=S)NC(=O)/C=C/c1ccc(C(C)C)cc1 the results were ELG1 genotoxic 0.3%, p53 reactivator 2.7%, FLuc modulator 10.7µM*, Rab9 prom act -2.9% and NPC1 prom act 1.7%.
Oc1cc(-c2ccncc2)cc2cccnc12 was read as ELG1 genotoxic -8.0%, p53 reactivator inconclusive, FLuc modulator inconclusive, Rab9 prom act -35.0% and NPC1 prom act -35.0%.
For O=C(c1cc(-c2cccc(Cl)c2)nc2ccccc12)N1CCCC1 the results were ELG1 genotoxic -5.8%, p53 reactivator -4.8%, FLuc modulator 16.9µM*, Rab9 prom act 4.2% and NPC1 prom act -4.5%.
Cc1cccc(OCC(=O)Nc2ccc3c(c2)OCCO3)c1 was read as ELG1 genotoxic 6.51µM*, SMN2 splice enh 9.6%, p53 reactivator 31.1%, FLuc modulator 6.01µM*, Rab9 prom act 3.16µM* and NPC1 prom act inconclusive.
Screening COc1ccc(Nc2nc(CC(C)=O)ns2)cc1 returned ELG1 genotoxic inconclusive, SMN2 splice enh 14.1µM*, p53 reactivator inconclusive, FLuc modulator inconclusive, Rab9 prom act 3.16µM* and NPC1 prom act inconclusive.
Screening COc1ccc2nccc(SCC(=O)O)c2c1 returned SMN2 splice enh -4.7%[9.22 µM].
Cc1ccc(NCc2cccn2-c2nnc(N3CCC(C(=O)NCc4ccccc4C)CC3)s2)cc1 was read as SMN2 splice enh -48.6% and FLuc modulator -1.9%.
`CC#CCN1c2ccccc2[C@]23C[C@@H](C(=O)OC)N(S(=O)(=O)c4ccc(C#N)cc4)C2=NC(C(=O)OC)=C(C(=O)OC)[C@H]13` gave SMN2 splice enh 8.7%[9.22 µM].
For Cc1cc(NC(=O)c2ccc3c(c2)OCCO3)ccc1NC(=O)c1ccco1 the results were ELG1 genotoxic 9.5%, SMN2 splice enh 11.2µM*, p53 reactivator -6.4%, FLuc modulator 0.757µM*, Rab9 prom act inconclusive and NPC1 prom act inconclusive.
Screening Cc1c(O)ccc(C(=O)COc2ccc(F)cc2)c1O returned ELG1 genotoxic 2.0%, p53 reactivator inconclusive, FLuc modulator 12µM*, Rab9 prom act 5.01µM* and NPC1 prom act inconclusive.
Screening O=C(CC(c1cccs1)S(=O)(=O)c1ccccc1)c1ccc(F)cc1 (configuration not stated) returned ELG1 genotoxic 6.7%, SMN2 splice enh -12.0%, p53 reactivator inconclusive, FLuc modulator 3.38µM*, Rab9 prom act -3.6% and NPC1 prom act 2.4%.
Screening Cc1cccc(C(=O)Nc2nnc(-c3ccc(C(C)(C)C)cc3)s2)c1 returned ELG1 genotoxic 8.6%, SMN2 splice enh 1.3%, p53 reactivator 6.6%, FLuc modulator 10.7µM*, Rab9 prom act 10.3% and NPC1 prom act 16.0%.
`COc1cc(OC)cc(C(=O)Nc2ccc(S(=O)(=O)N3CCCCC3c3cccnc3)cc2)c1` (configuration not stated) gave FLuc modulator -6.6%.
`Cc1nnc(NC(=O)c2ccc3ccccc3c2)o1` gave ELG1 genotoxic 2.2%, SMN2 splice enh -12.7%, p53 reactivator inconclusive, FLuc modulator 23.9µM*, Rab9 prom act 11.1% and NPC1 prom act 3.5%.
`COCCCNc1nc2c(S(=O)(=O)c3ccc(C)c(C)c3)nnn2c2ccc(Cl)cc12` gave SMN2 splice enh -9.3% and FLuc modulator 6.2%.
`COc1ccc(-c2cc(C(=O)NCCc3ccccc3)c3c(-c4ccccc4)[nH]nc3n2)cc1` gave FLuc modulator 0.3%.
